# Screening results deposited in PubChem BioAssay by National Center for Advancing Translational Sciences (NCATS).
# Compounds with a hit are over-represented: about 0.77% of the library has one in this group of screens.
# GoLoco inh red – RGS12 GoLoco-Gai1 interaction inhibition | Gai1:RGS12 GoLoco peptide FP, rhodamine, 10 min | Potency, µM (titrated, usually from 61.6 µM), inactives show at the highest dose activity, negative = inhibition, usual class: inhibitors | P63096 | 230,000 tested, 0.44% active; active means well fitted inhibition curve with a large enough effect, not every such curve was filed as active; inactive means no such curve, though single readings can be large or run the other way; further: potency means the concentration at half of the fitted maximal effect; on the % scale 0 is the no-effect control and ±100 the full control effect; nearly all actives have a fitted effect of over 30% in size
# Vif-A3F inh – inhibitors of Vif-A3F interaction; HeLa A3F-eYFP + Vif (tagged APOBEC3F with the HIV-1 protein that degrades it), YFP fluorescence increase; Potency, µM (doses to about 46.1 µM), without a hit: top-dose activity, negative = active; 390,000 tested, 0.2% active; AID 602313; further: potency means the concentration at half of the fitted maximal effect; % of control where 0% means no effect; nearly all actives have a fitted effect of over 65% in size
#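 HeLa cells stably expressing Vif plus C-terminally eYFP-tagged A3F were seeded, incubated overnight at 37 deg C, dosed with compound, incubated overnight again at 37 deg C. Yellow fluorescence (Ex 488/Em 500-530) reported blocked Vif-mediated A3F-eYFP degradation.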
# Vif-A3G inh – blocks the Vif interaction with human APOBEC3G; 410,000 tested, 0.076% active; HeLa A3G-eYFP + Vif (tagged APOBEC3G with the HIV-1 protein that degrades it), YFP fluorescence, overnight; Potency, µM (series often up to 46.1 µM), for inactives: at the highest dose activity, negative = active, hits mostly inhibitors; further: potency means the concentration at half of the fitted maximal effect; on the % scale 0 is the no-effect control and ±100 the full control effect; nearly all actives have a fitted effect of over 60% in size
#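 Read-out is eYFP fluorescence (Ex 488/Em 500-530) from Vif-expressing HeLa A3G-eYFP cells; more signal means A3G escaped Vif-mediated degradation. Cells plated overnight, compound pinned in, incubated overnight at 37 deg C.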
# IL-2 act – activators of IL-2. 360,000 tested, 0.065% active. AID 652025. activation, % (series mostly up to about 46 µM). IL-2 activation reporter assay, cell-based qHTS; stimulated with anti-CD3/CD4/CD28 beads; in transgenic mouse T cells; in the data active means activation above about 50%; inconclusive means mostly about 30% to 49%; further: 0% is about no effect
#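 Unstimulated transgenic mouse T cells; 60-min compound exposure; bead-based TCR/CD4/CD28 stimulation; 18 h culture, 37 degrees C; dual fluorescence (EGFP, DsRed) plate cytometry.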
# GCN5L2 inh – blocks human GCN5L2 histone acetyltransferase. Q92830. GCN5L2 HAT assay, ThioGlo1 CoA-SH fluorescence. Potency, µM (doses to about 58.9 µM), without a hit: at the highest dose activity change, negative = inhibition, most hits filed as inhibitors. 390,000 tested, 0.21% active; further: potency means the concentration at half of the fitted maximal effect; on the % scale 0 is the no-effect control and ±100 the full control effect
#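 GCN5L2 (20nM final) in 50mM HEPES, 0.1mM EDTA pH 7.5, 0.01% Tween-20 was preincubated 15 min at room temperature with compound, then given ThioGlo1 (50uM), H3(1-25) peptide (75uM) and acetyl-CoA (70uM); CoA-thiol fluorescence (Ex340/Em540) was read at 0 and 20 min.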
# PKM2 activator – increases activity of human pyruvate kinase M2 | P14618 | purified PKM2, Kinase-Glo ATP luminescence, activation; response scale: 0% is enzyme alone, no compound | Potency, µM (top dose mostly 57.5 µM), for inactives: top-dose activation, most hits filed as activators | 260,000 tested, 0.34% active; further: potency means the concentration at half of the fitted maximal effect; on the % scale 0 is the no-effect control and ±100 the full control effect; nearly all actives have a fitted effect of over 55% in size
# Target sequence (P14618 whole entry, looked up): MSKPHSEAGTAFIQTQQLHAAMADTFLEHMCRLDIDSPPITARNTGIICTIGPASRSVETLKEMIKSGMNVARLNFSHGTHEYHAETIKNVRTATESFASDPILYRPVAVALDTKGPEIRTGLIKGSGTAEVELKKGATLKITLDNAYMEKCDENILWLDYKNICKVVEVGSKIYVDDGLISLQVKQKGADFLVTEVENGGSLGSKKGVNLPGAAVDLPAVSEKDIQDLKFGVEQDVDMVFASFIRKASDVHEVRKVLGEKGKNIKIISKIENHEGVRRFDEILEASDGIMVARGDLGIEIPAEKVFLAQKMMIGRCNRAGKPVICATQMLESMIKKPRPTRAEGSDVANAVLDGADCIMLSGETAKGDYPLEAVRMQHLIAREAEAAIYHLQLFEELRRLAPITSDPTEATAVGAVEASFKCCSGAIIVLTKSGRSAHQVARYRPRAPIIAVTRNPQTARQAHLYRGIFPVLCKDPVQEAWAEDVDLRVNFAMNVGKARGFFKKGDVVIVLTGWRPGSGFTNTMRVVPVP
#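 hPK-M2, >95% pure; 0.1 mM ADP / 0.5 mM PEP final; imidazole pH7.2 buffer w/ 7 mM MgCl2, 50 mM KCl; 1 h RT; Kinase-Glo lum. Intermediate enzyme activity for dual inhibitor/activator qHTS.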
# Starred values were filed as active, the others as inactive; ? = inconclusive; / = no result given; [ ] = remark or other dose. Unless noted, the call rests on the fitted dose curve; in most records, active means well fitted curve in the direction sought with a large enough effect; inconclusive means small, poorly fitted or top-dose-only effect, or another doubt; inactive means no such curve, though single readings can be large; an effect the other way counts as inactive or inconclusive.
SMILES,GoLoco inh red,Vif-A3F inh,Vif-A3G inh,IL-2 act,GCN5L2 inh,PKM2 activator
O=C(NC(=S)N1CCN(C2CCCCC2)CC1)c1ccccc1,16%,22µM*,4%,0,-9%,0%
COC(=O)/C(C#N)=C/c1ccc(-c2ccc(S(N)(=O)=O)cc2)o1,2%,-1%,4%,1,14%,8%
CN(C)c1ccc(/C=C(\C#N)c2nc3ccccc3c(=O)[nH]2)cc1,/,5µM*,?,/,-5%,/
NC(=O)C[N+]1(CC#CC(O)(c2ccccc2)c2ccccc2)CCCC1,8.9µM*,12%,2%,0,-22%,-13%
N#C/C(=C\Nc1ccc2cn[nH]c2c1)c1nc(-c2ccc(Cl)cc2)cs1,82%,22µM*,-21%,1,-1%,-5%
O=C(NNC(=O)C1C2CCCCC21)c1coc(=O)c(Br)c1 (centres undefined),17%,-13%,-1%,0,-20%,-11%
CCCCCCSc1ccc([C@H]2N[C@@](Cc3ccccc3)(C(=O)OC)[C@H]3C(=O)N(C)C(=O)[C@@H]23)cc1,/,-4%,-3%,-1,-14%,/
Cc1cc(Nc2ccc(O)cc2)ccc1N,28µM*,/,5%,/,1%,/
CC(NC(=S)Nc1cccc(C(F)(F)F)c1)C(C)(C)C (centres undefined),5%,32µM*,1%,-5,-7%,1%
CN(CCNC(=O)C1(O)c2ccccc2NC(=O)N1c1ccccc1)Cc1ccccc1 (centres undefined),3%,-6%,1%,-5,1%,-1%
CC(C)(C)C(=O)CSc1ncnc2c1cnn2Cc1ccccc1,/,-3%,3%,-1,-8%,/
CCC1(C)Cc2sc3c(=O)[nH]c(=S)[nH]c3c2CO1 (centres undefined),-7%,5%,-1%,0,25µM*,-1%
N#Cc1c(N)n(Cc2ccccc2)c(=O)c2cc([N+](=O)[O-])ccc12,/,3%,-22%,-3,-7%,/
Cc1cc2c(cc1S(=O)(=O)Nc1cccc(C)c1C)n(C)c(=O)c(=O)n2C,/,4%,0%,-4,-11%,0.5µM*
COc1cccc2cc(-c3nc(-c4cccs4)no3)c(=O)oc12,/,3%,-6%,/,-5%,/
COc1ccc(NC(=O)c2sc3nc(-c4ccc(OC)cc4)cc(C(F)(F)F)c3c2N)cc1,/,?,?,/,-5%,/
CN(C)c1ccc(/C=C/c2cnnc3ccccc23)cc1,/,/,8.9µM*,/,/,/
COC(=O)Cn1c(CN2CCOCC2)nc2c1c(=O)n(C)c(=O)n2C,/,9%,5%,-2,-1%,0%
Cc1ccc(NC(=O)/C(C#N)=C/c2ccc(C)s2)c(C)c1,203%,?,11µM*,26,-2%,-3%
Cc1cc(C)cc(C(=O)N2CC(=O)Nc3ccccc32)c1,-14%,-8%,?,-3,-1%,-4%
Cc1ccc2c(=O)cc(CSc3nnc(-c4ccccc4)n3C)[nH]c2c1C,/,1%,0%,/,-6%,/
O=C(CSc1n[nH]c(-c2cccs2)n1)N1CCN(S(=O)(=O)c2ccccc2)CC1,3%,3%,1%,-1,-1%,25µM*
COc1ccc2nc(Cl)c(C3CC(c4ccco4)=NN3C(=O)CCC(=O)O)cc2c1 (centres undefined),-12%,-4%,1%,-1,-5%,5%
COC(=O)[C@H]1C[C@@H]1[C@H](NC(C)=O)c1ccccc1,1.3µM*,/,/,/,/,-16%
S=C(CSc1ccccc1)Nc1cccc2ccccc12,5%[14.2 µM],?,-10%,1,/,/
SMILES,GoLoco inh red,Vif-A3F inh,Vif-A3G inh,IL-2 act,GCN5L2 inh,PKM2 activator
Cc1ccc(S(=O)(=O)NCC(=O)NCC(=O)OCc2c(F)cccc2Cl)cc1,10%,0%,-1%,-5,-17%,35µM*
O=C(NCCc1ccccc1)C1CCN(S(=O)(=O)c2cccc3nonc23)CC1,5%,-16%,-8%,0,-4%[0.501 µM],-3%
O=C1CSC2(C(=O)N3CCCc4cccc2c43)N1c1cccc(C(F)(F)F)c1 (centres undefined),2%,-8%,0%,0,-5%,6%
O=C1/C(=C\c2cccc(O)c2O)SC(=S)N1Cc1ccccc1,/,0%,-12%,-1,20µM*,-3%
Cc1ccc(NC(=O)CN(C)C(=O)CSc2ncc(C(F)(F)F)cc2Cl)cc1,5%,?,0%,0,0%,-4%
CCOC(=O)N1CCN(c2nc(-c3ccco3)cc(C(F)(F)F)n2)CC1,12%,-18%,-7%,-1,4µM*,0%
CCc1nc(SC)ncc1C(=O)NCc1cccc(Br)c1,/,3%,1%,/,1%,/
O=C(O)c1ccccc1Nc1ccc(CCc2ccc(Cl)c(Cl)c2)cc1,/,/,/,/,11µM*,/
CC(C)Oc1cccc(-c2nnc(SCC(=O)Nc3ccc4c(c3)OCCO4)n2N)c1,-5%,6%,1%,-2,25µM*,4%
COc1ccc(NC(=O)c2ccco2)cc1NC(=O)c1cccc(OC(C)C)c1,-4%,-7%,-1%,1,-28%,10%
COc1ccc(-c2cc3ccc(O)c(CN4CCCC(C)C4)c3oc2=O)cc1OC (centres undefined),/,7%,2%,/,-26%,/
O=[N+]([O-])c1ccccc1S(=O)(=O)Nc1cccc(-c2ccc(N3CCOCC3)nn2)c1,/,1%,-5%,1,-27%,/
Cc1nn(-c2ccccc2)c(NC(=O)c2cccs2)c(-c2ccccc2Cl)c1=O,11%,-4%,0%,0,-13%,-1%
CCC[N+](C)(C)C(C)C(OC(C)=O)c1ccccc1 (centres undefined),7.9µM*,-2%,3%,-1,-9%,7%
N#Cc1c(N)n(CCNC(=O)c2ccc(Cl)cc2)c2nc3ccccc3nc12,3%,-20%,-29%,1,-8%,28µM*
COc1cc([N+](=O)[O-])ccc1NC(=O)CSc1nccn1C,14%,12%,5%,0,-14%,13µM*
Cc1ccc2oc(/N=C(\N)NC(=O)C(C)(C)C)nc2c1,13%,22µM*,4%,-5,-7%,-2%
COc1cccc(/C=N/n2c(C3CCCCC3)n[nH]c2=S)c1,/,-9%,7.1µM*,0,1%,/
Cc1ccc(N(C)C)cc1,-4%,/,/,/,/,/
O=C(O)[C@@]1(CCCCCCOc2ccc(Cl)cc2)CO1,/,/,/,/,16%,/
O=C(Oc1ccccc1)N1CCC2(CC1)CCN(c1ccncc1)CC2,2.8µM*,/,/,/,-12%,/
